# Laboratory results taken from ChEMBL document CHEMBL1157539, “Thousands of chemical starting points for antimalarial lead identification” (Nature, 2010).
# Residues, ends and D or L forms follow the SMILES beside them. *: point of attachment. Boc = CC(C)(C)OC(=O)*
# Assays:
# Format in all cases: functional
# Plasmodium falciparum [1] = assay: GSK_TCMDC: Inhibition of Plasmodium falciparum 3D7 in whole red blood cells, using parasite LDH activity as an index of growth. Test compounds present at 2uM
# Plasmodium falciparum [2] = assay: GSK_TCMDC: Inhibition of Plasmodium falciparum Dd2 in whole red blood cells, using parasite LDH activity as an index of growth. Test compounds present at 2uM
# HepG2 = assay: GSK_TCMDC: Percent inhibition of human HepG2 cell line. Test compounds present at 10uM.
Structure (SMILES),Inhibition (Plasmodium falciparum [1]),Inhibition (Plasmodium falciparum [2]),Inhibition (HepG2)
O=C(/C=C/c1ccc(C(F)(F)F)cc1)NCCCCCN1CCN(C(=O)Nc2ccc(Cl)c(Cl)c2)CC1,95%,0%,37%
COc1ccc(NC(=O)NCC2CCCN(CCCCCNC(=O)/C=C/c3ccc(Cl)c(Cl)c3)C2)c(OC)c1 (centres undefined),95%,0%,8%
Cc1ccc(Nc2ccnc(Nc3ccc4c(c3)CS(=O)(=O)C4)n2)cc1O.Cl,100%,76%,82%
COC(=O)CC[C@H](NC(=O)[C@H](C)NC(=O)OC(C)(C)C)C(=O)OC (Boc-Ala-Glu(OMe)-OMe),95%,0%,12%
O=C(CNCC1CCCCC1)Nc1cc(C(F)(F)F)ccc1Cl,86%,67%,1%
COc1cccc(Nc2c(C(N)=O)cnc3ccc(-c4ccc([S+](C)[O-])cc4)cc23)c1.O=C(O)C(F)(F)F (centres undefined),96%,100%,0%
CN(C)CC1CCCN1Cc1ccccc1-c1cnn(C)c(=O)c1Oc1ccc(F)cc1.O=C(O)C(F)(F)F (centres undefined),91%,19%,29%
FC(F)(F)c1ccc2[nH]c(-c3ccc(-c4cccc(CNCC5CCCO5)c4)s3)nc2c1.O=C(O)C(F)(F)F (centres undefined),99%,99%,37%
Cc1cc2nc(-c3ccc(OCC(=O)NCc4cccc(C(F)(F)F)c4)cc3)[nH]c2cc1C,94%,1%,4%
CCN(CC)CCN(CCN(CC)CC)c1ccc2c(c1)Sc1c(Cl)ccc(Cl)c1S2.Cl,98%,94%,31%
NC1=NC2(CCCCC2)N(OCCCCCCN2C(=O)c3ccccc3C2=O)C(N)=N1,98%,16%,20%
COc1ccc(C(=O)NCc2ccc(N)nc2C)cc1Nc1ncc(-c2cccc(N(C)C)c2)cn1,89%,68%,9%
CCN1CCC(N(Cc2ccc(-c3ccc(C(F)(F)F)cc3)cc2)C(=O)Cn2c(CCc3cccc(F)c3F)cc(=O)c3c2CCC3)CC1.O=C(O)C(O)C(O)C(=O)O,89%,85%,49%
COc1ccc(-c2csc3nc(C)nc(Cl)c23)cc1OC,97%,95%,0%
FC(F)(F)c1ccc2[nH]c(-c3ccc(-c4ccc(CNCCN5CCNCC5)cc4)s3)nc2c1.O=C(O)C(F)(F)F,94%,79%,17%
CCOc1ccc2ccccc2c1C(=O)Nc1cc(C)nn1-c1nc(C)cc(=O)[nH]1,93%,86%,28%
C[C@H](NC(=O)c1c(CN2CCC(NC(=O)CC(C)(C)C)CC2)c(-c2cccs2)nc2ccccc12)C1CCCCC1,91%,70%,0%
CCOc1ccc(-c2n[nH]c(C(F)(F)F)c2-c2ccccc2OC)c(O)c1,86%,12%,22%
Cc1cc(=O)c(C2CCC(c3ccc(Cl)cc3)CC2)c(C)[nH]1 (centres undefined),88%,70%,0%
CC1(C)N=C(N)N=C(N)N1c1ccc(Oc2ccc(Cl)cc2)c(Cl)c1,97%,20%,13%
CCCc1ccc(Nc2nc(C)cc(N(CC)CCCN3CCCCC3)n2)cc1.O=C(O)C(F)(F)F,100%,95%,48%
O=C(Cc1c[nH]cn1)Nc1cccc(-c2cccc(-c3nc4ccccc4[nH]3)c2)c1,97%,60%,24%
O=C(Nc1cccc(CN2CCN(Cc3ccc(O)cc3)CC2)c1)c1cc2ccccc2s1.O=C(O)C(F)(F)F,100%,26%,15%
CCCCN(CCCC)Cc1cc(Nc2ccnc3cc(Cl)ccc23)ccc1O.Cl,100%,87%,67%
Fc1ccc2[nH]c(-c3ccccc3)nc2c1CN1CCC(N2CCCC2)CC1.O=CO,100%,30%,2%
O=C(Nc1ccc(Br)cc1)c1cc(Br)ccc1NS(=O)(=O)c1ccc(C(F)(F)F)cc1,100%,56%,53%
CC(O)C(C)(CO)NCc1ccc2c3c(cccc13)-c1ccccc1-2.Cl (centres undefined),95%,85%,81%
Cc1cccc2nc(-c3cccc(-c4ccc(NC(=O)C5CC(=O)Nc6ccccc65)cc4)c3)[nH]c12 (centres undefined),87%,56%,15%
